The supplement of paper PMC3334620
Whole data set: some 33,000 sequences, median “E-score (-0.5 to 0.5)” near -0.011, cut for the highest 2% near 0.28. What follows is part of a selection rich in the highest values, with near analogues and random picks from the rest.

target: T1, Gcr1 (UniProt P07261); assay: PBM E-score (8-mer binding enrichment) (E-score (-0.5 to 0.5)); higher = stronger / more preferred TF binding; details: protein concentration: 100 nM; construct: GST-full length
T1 sequence: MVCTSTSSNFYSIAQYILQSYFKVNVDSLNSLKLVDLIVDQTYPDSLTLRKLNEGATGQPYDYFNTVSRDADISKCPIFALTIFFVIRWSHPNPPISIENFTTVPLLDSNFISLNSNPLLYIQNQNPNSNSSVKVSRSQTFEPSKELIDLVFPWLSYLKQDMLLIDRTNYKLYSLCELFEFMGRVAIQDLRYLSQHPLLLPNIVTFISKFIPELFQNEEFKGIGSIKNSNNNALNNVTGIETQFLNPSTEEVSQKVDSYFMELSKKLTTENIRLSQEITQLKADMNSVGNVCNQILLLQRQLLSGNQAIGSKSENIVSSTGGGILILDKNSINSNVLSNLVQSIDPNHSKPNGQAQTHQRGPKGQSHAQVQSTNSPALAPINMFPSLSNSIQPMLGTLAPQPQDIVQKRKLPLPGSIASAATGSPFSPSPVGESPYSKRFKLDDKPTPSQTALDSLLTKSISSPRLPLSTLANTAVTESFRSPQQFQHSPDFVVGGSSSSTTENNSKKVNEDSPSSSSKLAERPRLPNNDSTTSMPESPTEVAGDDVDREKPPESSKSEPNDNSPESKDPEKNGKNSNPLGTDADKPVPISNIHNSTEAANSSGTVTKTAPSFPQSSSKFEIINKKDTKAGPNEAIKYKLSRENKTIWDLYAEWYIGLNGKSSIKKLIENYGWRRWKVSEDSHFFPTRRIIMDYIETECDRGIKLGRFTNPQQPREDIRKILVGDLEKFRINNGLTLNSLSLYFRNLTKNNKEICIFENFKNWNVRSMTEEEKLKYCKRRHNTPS
Protocol: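 Universal 'all 10-mer' protein binding microarrays (Agilent AMADID 015681) probed with GST-tagged S. cerevisiae TFs (full-length or DBD) made by in vitro transcription/translation (PURExpress), about 100-200 nM. Bound TF was detected with fluorescent anti-GST. Each ungapped 8-mer (which stands for itself and its reverse complement) is scored by the PBM enrichment score (E-score), a modified Wilcoxon-Mann-Whitney statistic from -0.5 to +0.5, computed with the Universal PBM Analysis Suite. Scale: above 0.35 generally sequence-specific binding.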

Sequence	PBM E-score
GGGCTCGA	-0.0878
GTTAAAAC	-0.0162
AGTCTAGC	0.0246
ACGCAGCC	0.304
CTCTAAAC	0.0413
GAACCCCA	0.344
CGTGGATC	0.00349
AACGTCGC	-0.00983
CTTATAAC	-0.0336
TGGAACAA	-0.0703
CCATCCAA	-0.121
AAGAAGCC	0.401
GGAATTCA	0.192
AGGCGCGC	0.16
CCGAAGCC	0.136
TAAAGAGA	0.0201
CCCATTTC	-0.0272
AGGGAGCA	-0.171
CAATTAGC	-0.0933
AGGAGCCA	0.214
CAATTTGG	0.222
ATTTTGGA	0.282
GAAGCGCA	0.129
CCAAGGTC	-0.0561
GAGTGATA	-0.122

Sequence	PBM E-score
CGGCGCTA	-0.00295
CTGGTTGA	-0.09
CGGAAGTC	-0.00248
CAGAAGAA	0.212
CCCTCCGG	-0.0226
ATCCAAAC	-0.03
CCCGTCTC	-0.0723
GAGTGGAC	-0.0196
CGATCCCC	0.111
AAGAGGAG	-0.0404
AGAGGAAG	0.385
GATATTGC	0.00295
ATTCCTGG	0.165
AGGAAGCG	0.354
CGCTGCCC	0.164
CTGATAAG	0.0222
AGATGAGG	-0.0257
TTCGCCAA	0.0203
ATTTGGAG	0.0526
ATTCTCGG	0.123
AAATTTGG	0.301
TTGAAAAA	0.0707
AGTTGGCG	0.0665
ACTGATCA	-0.148
CGGATCCG	0.212

Sequence	PBM E-score
CAAAATTG	0.0415
GAGCGTCA	0.0398
AATGTGAT	-0.0732
TCCAGAAA	0.304
AGTGCCCA	0.0254
AAAGTGGC	0.295
CGGATCGC	-0.0306
CTCCAGCC	-0.183
ATTTGGGA	0.301
CGTAGACG	-0.0412
AGGGCGTC	0.26
AGTGGAGG	0.082
AACCATAG	-0.00302
ATAGTGGC	0.32
AACGTCCT	0.043
CTCCAATA	0.075
GCCCTGGA	-0.0767
CGCAGAGC	-0.291
GGGTTGCA	-0.0951
ATAGACGC	0.377
AGCTTCAG	-0.19
ACCAACGG	-0.0789
GCTGTAGA	-0.0143
CACAGAGG	-0.185
AATGCCAC	-0.0507

Sequence	PBM E-score
CCATATCG	0.05
AGGCGCCT	0.321
AGGCGCAT	0.0287
CGAGCTTC	0.371
TGTAGACA	-0.0678
ATCGCCGG	0.123
GGTTTGAC	0.0178
CGAATGGC	0.137
ATAGCTGA	-0.0965
CACACAAG	0.128
ATTGCCGC	-0.0608
TAACCATA	0.0179
ATCAGGAG	0.0606
GGTTTGGA	0.115
TGTTCAAA	-0.014
AACTTCCC	-0.0101
ATATGAGG	0.033
CTTCCTTA	0.153
CCCTGCCA	0.0623
ACGGAGCT	-0.175
ACCACTAA	0.285
ATTAGCTG	0.107
CCGGCAAG	-0.101
GACACCCC	-0.0371
GATTAAAA	0.249

Sequence	PBM E-score
AGTATAAA	0.0707
TAGCGCCA	0.181
AAGCCCGA	0.0664
GCATCCAA	0.366
CCTTCCAC	0.208
AGAGCTGG	-0.143
GCGCCTAC	0.256
CAATAGCG	0.025
CTCTGGAA	0.256
CTGGCATC	0.304
CTGTGGCA	0.0358
AGCTGCTA	0.226
CGGTAGCA	-0.0732
AGCGTCCA	0.437
ATATCCCA	0.116
ACAGGGAC	0.107
AAGAAGGT	0.122
ATCCTGAC	0.163
ACACGCAA	0.127
CAACTTCC	0.321
GACAGGAA	0.316
CACAATGA	0.0838
CTAGCCAC	-0.154
CGCATCGA	0.0887
AGGCGTCG	-0.0284

Sequence	PBM E-score
GGCTGCCC	0.272
ATGCGCCC	0.0661
CGGACACC	0.0465
CCGGTTGA	0.0186
GTAATTTA	0.109
AGCAGCCA	0.35
GCTGGACA	-0.0923
CCGCAAAA	0.0921
ACGGCGCT	-0.00448
AAGCACCG	0.0663
CCAGCGTC	0.314
ATGGCGTG	-0.0168
CTGGATAC	0.135
ACGCTGCT	0.34
CTGGATTA	0.246
AGGGTGCC	0.39
ATCAGCCG	-0.264
CCAGCCAA	-0.11
CCTACTAC	-0.0926
GTAGCTAA	-0.0197
GGCTTTCA	-0.109
CCCCTCAA	-0.118
CGTATAAA	0.32
GCACCACC	-0.0802
CGACGTCC	0.0613

Sequence	PBM E-score
AGCACCCT	0.277
CTCCACTA	0.215
GGCATTTA	-0.124
CGGGAACC	0.289
AGGTGCCA	0.191
ATTCAGGA	0.282
CGGGCAGC	0.309
AGGGAACC	0.203
CGGGTATC	0.131
AGTCCCGG	0.108
AAGGAGGT	-0.0668
ACGGGAAG	0.112
AGCGCCGA	0.0415
ACGATCCT	-0.0105
ATTTCGGA	0.285
CCACCGCC	-0.0958
AATGGGAA	0.132
CGTGGTAG	-0.133
CCTGATCC	0.0357
GAAGTAAA	-0.0223
AAGGACGC	0.256
AGCAGCCG	0.285
ACCGGAAG	0.303
AACATTTC	-0.0184
GGTTGCCA	0.377

Sequence	PBM E-score
CTCATCAG	0.0338
GTTCTCAA	-0.129
AGGCTCCC	0.24
CATGCTGA	-0.229
GGCATCAA	0.0535
GGCGTCCC	0.362
CGACGCCG	0.349
CCGCACAC	-0.0537
CTAAACGC	0.0998
AGGGTCGG	-0.133
GGGCGAGA	-0.0433
ATGGACGC	0.262
ATTGGAAA	0.0513
CCTTCCAG	0.0686
AATCTGGA	0.257
AAGGAACT	0.0335
ACAGCAGC	0.288
AGAAGCTA	0.338
CGGTCTAG	-0.167
CGCTCAAC	-0.0355
CTGGCACC	0.392
CAGGAAGA	0.0842
AACACCGT	-0.132
CGGTTAGC	-0.0704
TATAAGGA	0.124

Sequence	PBM E-score
CTGGTTGC	0.288
CTGGGGTA	-0.0593
GGACGCCA	0.418
GCTACCAC	0.323
AGCATAAT	-0.00272
CCATTGGC	0.0633
AGCCCAGA	0.0713
AGTATCTA	-0.103
AGGTAAAG	-0.112
GTAGGCCA	-0.106
CCGCGCAG	-0.219
ACTATTTA	0.293
TACTTCCA	0.121
CGTTGCCA	0.0696
GGTCGGAC	-0.206
AACTGGAG	0.115
TATTGGAA	0.288
ACGTCTCC	0.101
AGAAGCCG	0.399
AATAACGT	0.00611
TACCGGAA	0.341
CAGATACA	0.0958
